Molecules are shown by their SMILES. The panel holds about 83,000 compounds, 20% with a hit somewhere; the sample as a whole holds those more often.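 Cell lines were cultured in 96-well plates, exposed to a single compound concentration, and assessed for percent growth 48 hours later.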 Unmarked numbers belong to inactive results. The source made the active and inactive calls. The calls were made as follows: active = growth percent below 10; inactive = the rest.

Test systems include DU-145 prostate; K-562 leukemia; MALME-3M melanoma; MDA-MB-231 breast; RXF 393 renal; SF-268 CNS; SF-295 CNS; SF-539 CNS; UACC-257 melanoma; M14 melanoma; HT29 colon; SNB-75 CNS; SNB-19 CNS; U251 CNS; PC-3 prostate; SK-MEL-5 melanoma; UACC-62 melanoma; LOX IMVI melanoma; SK-MEL-28 melanoma; HCT-15 colon.
Common to all, as to test: NCI-60 one-dose screen, 48 h (100 = growth as untreated, 0 = no growth, -100 = all killed)
Settings in all cases: 10 µM unless noted

Consider `COC(=O)c1c2c(n3ccccc13)C(=O)c1ccccc1C2=O`, for which the growth in the assay with DU-145 prostate was 69.4%; in the assay on K-562 leukemia it was 54.9%; in the assay on MALME-3M melanoma, 55.8%; in the assay on MDA-MB-231 breast, 64.4%; in the assay with RXF 393 renal, 72.1%; in the assay with SF-268 CNS, 74%. Further, the growth was 64.5% in the assay on SF-295 CNS; 89.5% with SF-539 CNS; 70.4% in the assay on UACC-257 melanoma; 63.6% in the assay with M14 melanoma; 55.3% with HT29 colon; 113% in the assay on SNB-75 CNS. Besides, the growth is 62.5% with SNB-19 CNS; 61.6% in the assay on U251 CNS; 47.2% with PC-3 prostate; 18.1% with SK-MEL-5 melanoma; 65.7% in the assay with UACC-62 melanoma; 49.3% in the assay with LOX IMVI melanoma. For the same molecule, in the assay with SK-MEL-28 melanoma, the growth is 106%.

As for `Cc1ccc(-c2nc3nc(-c4ccccc4)nc(N4CCCN(S(C)(=O)=O)CC4)c3o2)cc1`, the growth is 57.1% in the assay on DU-145 prostate; 84.5% with K-562 leukemia; 55.5% in the assay on MALME-3M melanoma; 73.5% with MDA-MB-231 breast; 19.4% in the assay with RXF 393 renal; 76% in the assay with SF-268 CNS. Further, the growth is 87.4% in the assay with SF-295 CNS; 30.7% with SF-539 CNS; 75.4% with UACC-257 melanoma; 70.9% with M14 melanoma; 58.4% in the assay on HT29 colon; 17.4% in the assay with SNB-75 CNS. The growth was 86.5% in the assay on SNB-19 CNS; 69.7% with U251 CNS; 68.3% in the assay on PC-3 prostate; 89.4% in the assay with SK-MEL-5 melanoma; 81.7% in the assay with UACC-62 melanoma; 71.7% in the assay on LOX IMVI melanoma. In the assay with SK-MEL-28 melanoma, the growth was 70.9%.

With `CCC1S/C(=N\N=C(\C)c2cc3cc(Cl)ccc3o2)N(c2ccccc2)C1=O` (configuration not stated), the growth is 131% in the assay with DU-145 prostate; 92.2% in the assay with K-562 leukemia; -3.03% (active) in the assay with MALME-3M melanoma; 89.4% in the assay with MDA-MB-231 breast; 131% with RXF 393 renal; 108% in the assay on SF-268 CNS. The growth was 103% in the assay with SF-295 CNS; 122% in the assay with SF-539 CNS; 154% in the assay on UACC-257 melanoma; 61.5% in the assay on M14 melanoma; 111% with HT29 colon; 110% with SNB-75 CNS. Also, the growth with SNB-19 CNS is 101%; with U251 CNS it was 99%; with PC-3 prostate it was 84.6%; with SK-MEL-5 melanoma it was 49.5%; in the assay with UACC-62 melanoma it was 88.9%; in the assay on SK-MEL-28 melanoma, 111%.

On to `c1nc2ccc(-c3cc4ccc5[nH]ncc5c4c4c3CCCC4)cc2[nH]1`, for which the growth in the assay on DU-145 prostate is 62.5%; in the assay on K-562 leukemia it was 27.8%; with MALME-3M melanoma, 28.8%; in the assay with MDA-MB-231 breast it was 81.6%; with RXF 393 renal, 62.6%; in the assay with SF-268 CNS, 71.1%. The growth was 67.9% in the assay on SF-295 CNS; 48.7% with SF-539 CNS; 59.1% in the assay on UACC-257 melanoma; 7.72% (active) in the assay on M14 melanoma; 58% in the assay with HT29 colon; 71.2% with SNB-75 CNS. Further, the growth with SNB-19 CNS was 74.9%; in the assay on U251 CNS, 77.3%; in the assay on PC-3 prostate, 63.1%; with SK-MEL-5 melanoma it was 67.4%; in the assay on UACC-62 melanoma, 31.9%; with LOX IMVI melanoma, 53.3%. Moreover, the growth in the assay with SK-MEL-28 melanoma is 41.7%.

On to `Nc1[nH]n2cc(-c3ccc(F)cc3)nc2c1N=Nc1ccc(S(N)(=O)=O)cc1`, for which the growth in the assay with DU-145 prostate is 70.2%; with K-562 leukemia it was 90.1%; in the assay with MALME-3M melanoma it was 58.4%; in the assay on MDA-MB-231 breast, 74.8%; in the assay on RXF 393 renal, 60.4%; in the assay with SF-268 CNS, 76.7%. In addition, the growth in the assay on SF-295 CNS is 98.2%; in the assay on SF-539 CNS, 72.5%; with UACC-257 melanoma, 99.6%; in the assay on M14 melanoma, 64.6%; in the assay on HCT-15 colon, 60.4%; in the assay with HT29 colon, 83.6%. The growth is 56.4% in the assay with SNB-75 CNS; 76.4% in the assay on U251 CNS; 76.9% in the assay on SK-MEL-5 melanoma; 71.4% in the assay on UACC-62 melanoma; 64.5% with LOX IMVI melanoma; 84.8% in the assay on SK-MEL-28 melanoma.

`O=[N+]([O-])c1cc(NS(=O)(=O)c2ccccc2)ccc1NS(=O)(=O)c1ccccc1`: the growth in the assay on DU-145 prostate is 87.1%; in the assay with K-562 leukemia it was 125%; in the assay on MALME-3M melanoma, 155%; with MDA-MB-231 breast, 91%; in the assay on RXF 393 renal, 134%; with SF-268 CNS, 106%. Further, the growth is 133% with SF-295 CNS; 118% with SF-539 CNS; 95% with UACC-257 melanoma; 88.5% in the assay with M14 melanoma; 84.6% with HT29 colon; 125% in the assay on SNB-75 CNS. The growth with SNB-19 CNS is 108%; in the assay on U251 CNS, 102%; with SK-MEL-5 melanoma it was 99.4%; in the assay on UACC-62 melanoma, 85.7%; in the assay with LOX IMVI melanoma it was 99%; in the assay on SK-MEL-28 melanoma, 111%.

For `O=C(Nc1ccc(Br)cc1)C1=NCCCCN1`, the growth in the assay with DU-145 prostate was 85.1%; with K-562 leukemia, 50.8%; in the assay on MALME-3M melanoma, 104%; with MDA-MB-231 breast, 92.1%; in the assay on RXF 393 renal it was 110%; with SF-268 CNS it was 79.6%. For the same molecule, the growth in the assay on SF-295 CNS was 98.2%; with SF-539 CNS it was 90.9%; with UACC-257 melanoma it was 100%; in the assay with M14 melanoma it was 81.6%; in the assay on HT29 colon it was 86%; in the assay on SNB-75 CNS, 88.6%. In addition, the growth in the assay on U251 CNS is 91.6%; in the assay with PC-3 prostate, 74.4%; in the assay with SK-MEL-5 melanoma it was 93.3%; in the assay with UACC-62 melanoma, 58.8%; in the assay with SK-MEL-28 melanoma it was 114%.

As to `COC(=O)CCC/C=C\C[C@H]1C=CC(=O)/C1=C/C[C@@H](O)C/C=C\CC(F)(F)F`, the growth in the assay with DU-145 prostate is 24.9%; in the assay on K-562 leukemia, 6.69% (active); in the assay on MALME-3M melanoma, 10.2%; in the assay on MDA-MB-231 breast it was 8.26% (active); in the assay with RXF 393 renal it was -5.41% (active); in the assay with SF-268 CNS it was 17.6%. Besides, the growth was -1.18% (active) with SF-295 CNS; 17.8% in the assay on SF-539 CNS; -15.6% (active) with UACC-257 melanoma; -16.8% (active) with M14 melanoma; -42.6% (active) with HT29 colon; 68.3% in the assay with SNB-75 CNS. The growth with SNB-19 CNS was 33.7%; in the assay on U251 CNS, -69.1% (active); in the assay on PC-3 prostate, -16.2% (active); in the assay with SK-MEL-5 melanoma, -89.7% (active); in the assay with UACC-62 melanoma, -37.2% (active); with LOX IMVI melanoma, -82.7% (active). Also, the growth in the assay with SK-MEL-28 melanoma was -25.5% (active).

The record behind these values is PubChem BioAssay (NCI).
